Results published in PubChem BioAssay (NCATS).
Activity calls are given as the source filed them. The call rests on the fitted dose curve; in most records, active means well fitted activation curve with a large enough effect; inconclusive means small, poorly fitted or top-dose-only effect; inactive means flat fitted curve, though single readings scatter.

Experiment: Confirmation and Secondary Assay for Modulators of Hemoglobin Beta Chain Splicing at IVS2 654 locus (AID 910);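 further: HeLa cells stably carrying EGFP split by mutant beta-globin IVS2-654 intron; per-well total GFP intensity by laser scanning cytometry after 2-day treatment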
Conditions: HeLa EGFP-654 splicing reporter, GFP fluorescence, 48 h; series mostly up to 46.1 µM
How it was run: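 Readout: per-well total peak green fluorescence (488 nm ex, 500–520 nm em) from objects 5–250 µm, reflecting correct splicing of an EGFP-654 reporter. Compounds were applied for 2 days at 37 °C to overnight-plated HeLa EGFP-654 cells; controls were DMSO and 500 nM IVS2-654 PNA.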

Structure (SMILES) | outcome
CO/N=C1\CN(c2nc3c(cc2F)c(=O)c(C(=O)O)cn3C2CC2)CC1CN (stereo not given) | inactive
CC(C)(C)CC(C)(C)c1ccc(OCCOCC[N+](C)(C)Cc2ccccc2)cc1 | inactive
CCN1CCN(c2cc3c(cc2F)c(=O)c(C(=O)O)cn3C2CC2)CC1 | inactive
CCN(CCCCOC(=O)c1ccc(OC)c(OC)c1)C(C)Cc1ccc(OC)cc1 (stereo not given) | inactive
CCCCOc1ccc(OCCCN2CCOCC2)cc1 | inactive
CC(C)(Oc1ccc(Cl)cc1)C(=O)O | inactive
CCCCC1=NC2(CCCC2)C(=O)N1Cc1ccc(-c2ccccc2-c2nn[nH]n2)cc1 | inactive
C/C=C(/C(=C/C)c1ccc(O)cc1)c1ccc(O)cc1 | inactive
O=C1OCCN1/N=C/c1ccc([N+](=O)[O-])o1 | inactive
CC(=O)N(O)CCCCCNC(=O)CCC(=O)N(O)CCCCCNC(=O)CCC(=O)N(O)CCCCCN | inactive
CCC(=O)c1c(O)cc(O)cc1O | inactive
Cc1cc(=O)n(-c2ccccc2)n1C | inactive
CCN(CC)CCOC(=O)C(c1ccccc1)C1CCCCC1 (stereo not given) | inactive
CCCCC(CC)CN=C(N)NC(N)=NCCCCCCN=C(N)NC(N)=NCC(CC)CCCC (stereo not given) | inactive
Cc1ccc(C(=O)C(C)CN2CCCCC2)cc1 (stereo not given) | inactive
CCCC(=O)Nc1ccc(OCC(O)CNC(C)C)c(C(C)=O)c1 (stereo not given) | inactive

Structure (SMILES) | outcome
CCCCCCCCCCCCCCCCOP(=O)([O-])OCC[N+](C)(C)C | inactive
CN1CCN(C(c2ccccc2)c2ccccc2)CC1 | inactive
CC(CCc1ccccc1)NCC(O)c1ccc(O)c(C(N)=O)c1 (stereo not given) | inactive
Cc1c(N(C)CS(=O)(=O)O)c(=O)n(-c2ccccc2)n1C | inactive
CC(C)(C)CC(C)(C)c1ccc(O)c(Cc2ccc(Cl)cc2Cl)c1 | inactive
CCn1cc(C(=O)O)c(=O)c2cnc(N3CCCC3)nc21 | inactive
CCN(CC)C(=O)N1CCN(C)CC1 | inactive
Cc1c(C(N)=O)cc([N+](=O)[O-])cc1[N+](=O)[O-] | inactive
COc1ccc(C2C(=O)c3ccccc3C2=O)cc1 | inactive
CC(=O)Nc1c(I)cc(I)c(C(=O)O)c1I | inactive
CCCCOc1cc(C(=O)NCCN(CC)CC)c2ccccc2n1 | inactive
c1ccc(-c2ccc(C(c3ccccc3)n3ccnc3)cc2)cc1 (stereo not given) | inactive
COc1ccc(OC)c(C(O)CNC(=O)CN)c1 (stereo not given) | inactive
COc1cc(OC)cc(OC)c1 | inactive
Oc1ccc(Cl)c2cccnc12 | inactive
CCOc1ccc2nc3cc(N)ccc3c(N)c2c1 | inactive

Experiment: Confirmation and Secondary Assay for Modulators of Hemoglobin Beta Chain Splicing at IVS2 705 locus (AID 930);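 further: HeLa cells stably expressing the EGFP-705 splicing reporter; GFP fluorescence per well restored by corrected splicing of the IVS2-705 intron in EGFP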
Conditions: HeLa EGFP-705 splicing reporter, GFP fluorescence, 48 h; series mostly up to 46.1 µM
How it was run: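 Secondary splice-site specificity test uses HeLa expressing CMV-driven EGFP interrupted by IVS2-705; cells were treated 2 days at 37C with 500 nM antisense PNA as positive control.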

Structure (SMILES) | outcome
CC(C)(C)CC(C)(C)c1ccc(OCCOCC[N+](C)(C)Cc2ccccc2)cc1 | inactive
CCN(CCCCOC(=O)c1ccc(OC)c(OC)c1)C(C)Cc1ccc(OC)cc1 (stereo not given) | inactive
CCCCOc1ccc(OCCCN2CCOCC2)cc1 | inactive
CC(C)(Oc1ccc(Cl)cc1)C(=O)O | inactive
C/C=C(/C(=C/C)c1ccc(O)cc1)c1ccc(O)cc1 | inactive
O=C1OCCN1/N=C/c1ccc([N+](=O)[O-])o1 | inactive
CCC(=O)c1c(O)cc(O)cc1O | inactive
Cc1ccc(C(=O)C(C)CN2CCCCC2)cc1 (stereo not given) | inactive
CN1CCN(C(c2ccccc2)c2ccccc2)CC1 | inactive
CC(CCc1ccccc1)NCC(O)c1ccc(O)c(C(N)=O)c1 (stereo not given) | inactive
Cc1c(N(C)CS(=O)(=O)O)c(=O)n(-c2ccccc2)n1C | inactive
CC(C)(C)CC(C)(C)c1ccc(O)c(Cc2ccc(Cl)cc2Cl)c1 | inactive
CCN(CC)C(=O)N1CCN(C)CC1 | inactive
Cc1c(C(N)=O)cc([N+](=O)[O-])cc1[N+](=O)[O-] | inactive
COc1ccc(C2C(=O)c3ccccc3C2=O)cc1 | inactive
c1ccc(-c2ccc(C(c3ccccc3)n3ccnc3)cc2)cc1 (stereo not given) | inactive
Oc1ccc(Cl)c2cccnc12 | inactive
CCOc1ccc2nc3cc(N)ccc3c(N)c2c1 | inactive
